Inconclusive results are not listed. Active and inactive are the calls of the source. Unless noted, calls come from the whole dose curve.

Assay [1] concerns the target Gonadotropin-releasing hormone receptor (Homo sapiens) (UniProt P30968). Kind of assay: Human gonadotropin-releasing hormone receptor (GnRHR) small molecule agonists, calcium flux assay in GnRHR-HEK293 cells (AID 1920063). Note: nearly all actives have a fitted effect of over 35% in size. The essentials:
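Agonist activity was measured as intracellular calcium flux in HEK293 cells engineered to stably express human GnRHR. After dye loading for 1 hour at 37 C, compounds in DMSO were added and fluorescence was followed for 3 minutes.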
For orientation: Calcium assays in cells follow changes in intracellular calcium, usually with a dye or a luminescent sensor.

In assay [2] the target is KiSS-1 receptor (Homo sapiens) (UniProt Q969F8). Kind of assay: Human kisspeptin (KISS1R) small molecule agonists, calcium flux assay in KISS1R-HEK293 cells (AID 1920064; active = well fitted activation curve with a large enough effect in the repeat runs). The essentials: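 Agonist activity is monitored as intracellular calcium rise in engineered HEK293 cells carrying human KISS1R. Cells are dye-loaded for 1 h at 37 C before compound addition, and fluorescence is recorded for 3 min.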

Assay [3] in a line: G protein-coupled receptor (GPCR) small molecule agonists, calcium flux assay: HEK293 wild type cell line counter screen (AID 1920065). The essentials:
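Seed cells, incubate 18 h (37 C, 5% CO2); add calcium dye, 1 h at 37 C; pin-transfer compounds, ATP control or DMSO; read fluorescence 480/540 nm each second for 3 min.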

Assay [4] is described as follows: p53 small molecule agonists, cell-based qHTS assay with human liver microsomes (AID 1963577). The essentials: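 p53RE-bla cells, 4,000/well, compound added after 5 h, with human liver microsomes 0.5 mg/mL and NADPH 0.5 mg/mL final; 16 h at 37 C, then LiveBLAzer 2 h RT, fluorescence.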
Assay [5] in a line: p53 small molecule agonists, cell-based qHTS assay with rat liver microsomes (AID 1963578). The essentials:
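p53RE-bla cells, 4,000/well, pre-incubated 5 h, then given compounds plus rat liver microsomes (0.5 mg/mL final) and NADPH (0.5 mg/mL final). Incubation 16 h at 37 C; beta-lactamase reporter read by LiveBLAzer fluorescence after 2 h at room temperature.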

Assay [6] can be described thus: p53 small molecule agonists, cell-based qHTS assay with human liver microsomes: qHTS cell viability counter screen (AID 1963579). Note: nearly all actives have a fitted effect of over 45% in size. The essentials:
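p53RE-bla cells, 4,000/well, dosed 5 hours after plating, with human liver microsomes (0.5 mg/mL final) plus NADPH (0.5 mg/mL final), 16 hours at 37 C. Viability read as CellTiter-Glo luminescence after 30 min at room temperature.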

Assay [7] in a line: p53 small molecule agonists, cell-based qHTS assay with rat liver microsomes: qHTS cell viability counter screen (AID 1963580). Note: nearly all actives have a fitted effect of over 45% in size. The essentials:
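Counter screen for cytotoxicity under metabolic activation: rat liver microsomes and NADPH, 0.5 mg/mL final each, added with compounds to p53RE-bla HCT-116 cells; 16 h at 37 C, then ATP luminescence read.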

Assay [8] is described as follows: p53 small molecule agonists, cell-based qHTS assay: qHTS cell viability counter screen (AID 1963581). Note: nearly all actives have a fitted effect of over 45% in size. The essentials:
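Viability was counter-screened in parallel with the p53 agonist reporter by measuring intracellular ATP luminescence in the same HCT-116 p53RE-bla wells after 16 h compound treatment at 37 C.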
On the technique in general: qHTS replaces the single test concentration by a dilution series.

Assay [9] in a line: p53 small molecule agonists, cell-based qHTS assay (AID 1963582; active = well fitted activation curve with a large enough effect in the signal ratio in the repeat runs, not every such curve was filed as active; the % refers to the signal ratio). The gist of the method: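 Cells carrying a p53-responsive bla reporter are treated with test compounds for 16 h at 37 C; beta-lactamase activity is then detected with LiveBLAzer B/G FRET substrate after 2 h at room temperature.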
Assay [10] concerns the target 5-hydroxytryptamine receptor 2A (Homo sapiens) (UniProt P28223). Kind of assay: 5-hydroxytryptamine receptor 2A (HTR2A) small molecule antagonists, cell-based qHTS assay (AID 1963586). Note: nearly all actives have a fitted effect of over 45% in size. Note: potency is the fitted concentration of half-maximal effect. The essentials: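 CHO cells stably expressing human HTR2A were plated for 18 h at 37 C, then loaded with calcium dye for 1 h. Compounds were preincubated 5 min at room temperature before DOI (4 nM solution) was added. Kinetic fluorescence was read for 3 min.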

For assay [11], the target named is Muscarinic acetylcholine receptor M1 (Homo sapiens) (UniProt P11229). Kind of assay: Cholinergic receptor muscarinic 1 (CHRM1) small molecule antagonists, cell-based qHTS assay (AID 1963588). Note: nearly all actives have a fitted effect of over 40% in size. Note: potency is the fitted concentration of half-maximal effect. The gist of the method: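 Compounds were tested at 15 concentrations in three independent runs. Dye-loaded CHRM1-CHO cells were exposed 5 min at room temperature before stimulation by acetylcholine added at 50nM. Intracellular calcium was read kinetically on FDSS for 3 min.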

For assay [12] the target is unchanged. Description: Cholinergic receptor muscarinic 1 (CHRM1) small molecule agonists, cell-based qHTS assay (AID 1963589). Note: nearly all actives have a fitted effect of over 35% in size. The gist of the method:
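Cells were plated and incubated 18 h at 37 C/5% CO2, loaded with calcium dye for 1 h at 37 C, then treated with compounds in DMSO. Fluorescence was recorded kinetically at 1 sec intervals.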

A short description of assay [13]: cAMP Responsive Elements (CRE) small molecule agonists, cell-based qHTS assay (AID 1963590). The essentials: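 Cells carrying a CRE-driven beta-lactamase reporter (HEK 293T) are seeded, incubated overnight (18 h), and treated with test compounds for 3 h at 37 C; reporter activity is then detected with a FRET substrate after 2 h at room temperature.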
A short description of assay [14]: cAMP Responsive Elements (CRE) small molecule antagonists, cell-based qHTS assay (AID 1963591; active = well fitted inhibition curve with a large enough effect in the signal ratio in the repeat runs, not every such curve was filed as active; the % refers to the signal ratio). The gist of the method: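 Cells (CRE-bla HEK 293T, DMEM with 10% dialyzed FBS and 25 mM HEPES) are seeded and incubated 18 h. Compounds are added with NKH477 agonist at 0.25 uM final for 3 h, then FRET substrate for 2 h.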
For assay [15], the target named is Beta-2 adrenergic receptor (Homo sapiens) (UniProt P07550). Kind of assay: Adrenergic beta2 receptor (ADRB2) small molecule antagonists, cell-based qHTS assay (AID 1963592). Note: nearly all actives have a fitted effect of over 50% in size. Note: potency is the fitted concentration of half-maximal effect. The gist of the method:
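Assay format: CHO-ADRB2 cells, 18-20hr seeding at 37C/5% CO2, then compound plus 1nM isoproterenol agonist mix for 0.5hr RT. Homogeneous time-resolved fluorescence cAMP detection after 1hr, expressed as 665/615 nm ratio.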

Assay [16] has the same target. Description: Adrenergic beta2 receptor (ADRB2) small molecule agonists, cell-based qHTS assay (AID 1963593).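 Note: CHO cells stably overexpressing human ADRB2.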 The gist of the method:
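CHO cells stably over-expressing ADRB2 were plated overnight at 37C, then dosed with compounds plus a stimulation mix containing 100uM IBMX and 25uM Ro-20-1724 for 0.5hr at room temperature. cAMP was measured by HTRF competition, 1hr.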

Assay [17] concerns the target D(2) dopamine receptor (Homo sapiens) (UniProt P14416). Description: Dopamine D2 receptor (DRD2) small molecule agonists, cell-based qHTS assay (AID 1963594). Note: nearly all actives have a fitted effect of over 35% in size. The gist of the method:
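HEK293 cells stably expressing DRD2 were cultured 24 h at 37 C, then given Ro20-1724 (0.1 mM final) and compounds for 10 min at room temperature. NKH477 (200nM) was then added for 30 min. cAMP was read by HTRF.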

Assay [18] has the same target. Kind of assay: Dopamine D2 receptor (DRD2) small molecule antagonists, cell-based qHTS assay (AID 1963595; active = well fitted inhibition curve with a large enough effect in the signal ratio in the repeat runs, with a control signal flat; the % refers to the signal ratio). The gist of the method:
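Cells were plated and grown for 24 h at 37 °C. Ro20-1724 (0.1 mM final) went in first, then compound for 10 min. NKH477 (200 nM) with quinpirole (12 nM) followed for 30 min at RT, then HTRF detection reagents for 1 h.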

Assay [19] concerns the target 5-hydroxytryptamine receptor 2A (Homo sapiens) (UniProt P28223). Kind of assay: 5-hydroxytryptamine receptor 2A (HTR2A) small molecule agonists, cell-based qHTS assay (AID 1963587). Note: nearly all actives have a fitted effect of over 30% in size. The gist of the method:
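HTR2A-CHO cells, plated 18 h at 37 C/5% CO2, dye-loaded 1 h at 37 C; compounds in DMSO added by pin tool (agonist mode). Intracellular calcium flux read as kinetic fluorescence on FDSS over 2 min at 1 s intervals.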

The nature of assay [20]: Nuclear factor erythroid 2-related factor 2/antioxidant responsive element (Nrf2/ARE) small molecule agonists: luciferase reporter gene qHTS assay in human keratinocytes (AID 1919969). Note: nearly all actives have a fitted effect of over 35% in size. Background: Reporter assays use an easily measured gene product as a stand-in for the process of interest.

Chain of Beta-2 adrenergic receptor (Homo sapiens) (P07550 whole entry, looked up): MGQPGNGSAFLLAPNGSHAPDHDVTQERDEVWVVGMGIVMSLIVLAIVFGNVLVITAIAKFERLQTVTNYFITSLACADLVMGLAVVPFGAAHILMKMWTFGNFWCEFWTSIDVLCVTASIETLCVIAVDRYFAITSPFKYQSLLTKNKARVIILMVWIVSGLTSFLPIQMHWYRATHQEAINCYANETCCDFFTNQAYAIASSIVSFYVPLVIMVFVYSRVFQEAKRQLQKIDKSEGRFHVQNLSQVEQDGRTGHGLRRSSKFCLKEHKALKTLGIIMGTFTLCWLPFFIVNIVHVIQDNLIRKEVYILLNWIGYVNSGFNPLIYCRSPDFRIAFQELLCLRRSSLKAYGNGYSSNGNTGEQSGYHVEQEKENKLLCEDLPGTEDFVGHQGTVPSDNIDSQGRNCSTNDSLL
Chain of KiSS-1 receptor (Homo sapiens) (Q969F8 whole entry, looked up): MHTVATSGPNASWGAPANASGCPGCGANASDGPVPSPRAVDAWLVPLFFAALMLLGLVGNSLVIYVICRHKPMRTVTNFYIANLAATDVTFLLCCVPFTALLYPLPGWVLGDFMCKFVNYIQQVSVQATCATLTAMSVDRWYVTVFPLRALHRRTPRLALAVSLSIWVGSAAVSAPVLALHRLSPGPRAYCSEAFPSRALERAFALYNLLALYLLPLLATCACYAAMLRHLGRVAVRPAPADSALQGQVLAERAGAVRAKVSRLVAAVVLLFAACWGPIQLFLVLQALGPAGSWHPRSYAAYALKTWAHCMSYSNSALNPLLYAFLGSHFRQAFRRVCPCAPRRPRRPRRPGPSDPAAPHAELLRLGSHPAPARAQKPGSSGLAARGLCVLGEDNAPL
Chain of 5-hydroxytryptamine receptor 2A (Homo sapiens) (P28223 whole entry, looked up): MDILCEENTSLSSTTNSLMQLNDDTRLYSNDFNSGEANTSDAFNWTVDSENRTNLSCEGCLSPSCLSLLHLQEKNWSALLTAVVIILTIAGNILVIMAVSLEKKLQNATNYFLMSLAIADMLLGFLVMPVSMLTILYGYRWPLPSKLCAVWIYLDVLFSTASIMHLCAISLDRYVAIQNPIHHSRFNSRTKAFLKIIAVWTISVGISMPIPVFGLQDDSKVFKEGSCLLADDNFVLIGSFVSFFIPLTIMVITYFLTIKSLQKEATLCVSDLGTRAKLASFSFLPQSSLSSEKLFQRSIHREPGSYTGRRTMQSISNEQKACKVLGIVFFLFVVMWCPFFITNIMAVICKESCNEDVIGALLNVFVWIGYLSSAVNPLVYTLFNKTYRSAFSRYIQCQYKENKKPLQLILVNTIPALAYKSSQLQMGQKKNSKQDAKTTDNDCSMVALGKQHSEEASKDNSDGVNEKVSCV
Chain of Muscarinic acetylcholine receptor M1 (Homo sapiens) (P11229 whole entry, looked up): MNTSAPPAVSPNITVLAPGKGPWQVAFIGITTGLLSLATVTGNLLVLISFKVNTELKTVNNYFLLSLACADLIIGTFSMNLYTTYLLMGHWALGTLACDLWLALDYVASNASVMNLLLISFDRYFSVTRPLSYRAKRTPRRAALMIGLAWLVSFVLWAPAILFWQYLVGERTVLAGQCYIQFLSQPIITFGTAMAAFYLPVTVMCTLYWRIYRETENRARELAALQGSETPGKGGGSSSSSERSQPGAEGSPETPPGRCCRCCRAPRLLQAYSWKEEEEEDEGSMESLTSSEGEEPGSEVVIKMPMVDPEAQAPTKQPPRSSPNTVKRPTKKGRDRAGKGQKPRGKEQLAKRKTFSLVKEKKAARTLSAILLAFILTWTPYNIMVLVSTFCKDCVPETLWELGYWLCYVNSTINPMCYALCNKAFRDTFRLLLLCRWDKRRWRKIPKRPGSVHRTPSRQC
Chain of D(2) dopamine receptor (Homo sapiens) (P14416 whole entry, looked up): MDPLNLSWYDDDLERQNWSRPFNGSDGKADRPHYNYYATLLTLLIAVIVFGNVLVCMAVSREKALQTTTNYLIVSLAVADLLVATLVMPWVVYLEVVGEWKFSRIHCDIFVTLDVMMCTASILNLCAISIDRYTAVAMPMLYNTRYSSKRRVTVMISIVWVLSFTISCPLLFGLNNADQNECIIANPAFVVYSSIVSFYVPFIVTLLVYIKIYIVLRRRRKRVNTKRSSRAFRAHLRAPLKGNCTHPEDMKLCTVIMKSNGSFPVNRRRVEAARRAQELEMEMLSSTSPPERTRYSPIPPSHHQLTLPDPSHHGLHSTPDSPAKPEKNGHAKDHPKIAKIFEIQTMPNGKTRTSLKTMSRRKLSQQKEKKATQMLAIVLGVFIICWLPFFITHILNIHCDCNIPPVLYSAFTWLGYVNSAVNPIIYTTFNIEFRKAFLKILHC
Chain of Gonadotropin-releasing hormone receptor (Homo sapiens) (P30968 whole entry, looked up): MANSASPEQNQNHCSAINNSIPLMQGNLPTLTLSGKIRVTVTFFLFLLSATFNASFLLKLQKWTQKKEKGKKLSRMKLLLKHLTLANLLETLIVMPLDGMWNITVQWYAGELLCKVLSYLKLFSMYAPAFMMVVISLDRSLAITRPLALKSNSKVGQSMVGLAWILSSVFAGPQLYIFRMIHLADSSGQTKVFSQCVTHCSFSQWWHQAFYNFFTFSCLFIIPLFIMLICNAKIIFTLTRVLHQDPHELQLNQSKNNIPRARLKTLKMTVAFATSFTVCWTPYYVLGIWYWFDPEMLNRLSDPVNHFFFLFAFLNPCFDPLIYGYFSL

`O=c1ssc(Cl)c1Cl`: the Potency entry in [1], in assay [2], in [3], in assay [4], in assay [5] and in assay [6] was “inactive” throughout. Besides, the Potency result in assay [7], in assay [8], in [9], in assay [10], in assay [11] and in [12] was “inactive” throughout. In addition, the Potency entry in [13], in assay [14], in assay [15], in [16], in [17] and in assay [18] was “inactive” throughout.

Consider `CC(=O)c1cc2c(cc1C)C(C)(C)C(C)CC2(C)C` (stereo not given), for which the Potency entry in assay [1], in [2], in [3], in assay [4], in assay [5] and in [6] was “inactive” in each case. Also, the Potency entry in assay [7], in [8], in assay [9], in assay [10], in [19] and in assay [11] was “inactive” in each case. The Potency result in [12], in assay [14], in assay [15], in [17] and in [18] was “inactive” throughout.

As to `Cc1ccccc1`, the Potency result in [20], in [5], in assay [7], in assay [8] and in assay [9] was “inactive” each time.

For the compound `O=[N+]([O-])c1ccc(Oc2ccc(C(F)(F)F)cc2[N+](=O)[O-])cc1`, the Potency entry in assay [1], in [2], in assay [3], in [4], in [5] and in assay [6] was “inactive” throughout. Also, the Potency result in assay [7], in assay [8], in assay [10], in assay [19], in [12] and in assay [14] was “inactive” throughout. The Potency entry in assay [15], in [16] and in assay [18] was “inactive” in each case.

Turning to `Oc1ccc2[nH]cc(CCCCN3CC=C(c4ccccc4)CC3)c2c1`, the Potency result in [1], in [2], in assay [3], in assay [4], in assay [5] and in assay [7] was “inactive” each time. Also, the Potency entry in assay [8], in assay [9], in assay [19], in assay [11], in assay [12] and in [18] was “inactive” each time. Further, the Potency was 0.818 µM (active) in assay [10] and 26.6 µM (active) in assay [15].

Turning to `CCC(C)c1cccc(C(C)CC)c1O` (stereo not given), the Potency result in assay [1], in [2], in assay [3], in [4], in assay [5] and in [6] was “inactive” throughout. In addition, the Potency result in [8], in assay [9], in [19], in assay [12], in assay [15] and in [17] was “inactive” throughout. Further, in [18], the Potency entry is “inactive”.

Regarding `ClC1=C(Cl)[C@]2(Cl)[C@@H]3[C@H]4C[C@H]([C@@H]5O[C@H]45)[C@@H]3[C@@]1(Cl)C2(Cl)Cl`, the Potency result in assay [1], in assay [2], in [3], in assay [4], in assay [5] and in assay [6] was “inactive” each time. Moreover, the Potency entry in assay [7], in [8], in assay [9] and in assay [18] was “inactive” throughout.

On to `CCOC(=O)[C@]1(c2ccccc2)Oc2ccccc2[C@@H]1N`, for which the Potency result in assay [1], in assay [2], in [3], in [6], in assay [7] and in assay [8] was “inactive” throughout. In addition, the Potency result in assay [10], in assay [19], in assay [12], in assay [15] and in [17] was “inactive” in each case. In assay [11], the Potency is 8.4 µM (active).

On to `CSC(=O)c1c(C(F)F)nc(C(F)(F)F)c(C(=O)SC)c1CC(C)C`, for which the Potency result in [1], in assay [2], in assay [3], in assay [5], in [7] and in assay [8] was “inactive” throughout. In addition, the Potency entry in [19], in assay [12], in assay [14], in assay [15], in assay [17] and in assay [18] was “inactive” throughout.

For `Clc1ccc(CO/N=C(\Cn2ccnc2)c2ccc(Cl)cc2Cl)c(Cl)c1`, the Potency result in [1], in assay [2], in [3], in [5], in assay [6] and in assay [7] was “inactive” each time. The Potency result in assay [13], in assay [16] and in [17] was “inactive” in each case.
